# Results taken from PubChem BioAssay (EPA / NIEHS).
# Active and inactive are the calls of the source. The calls were made as follows: active = hit-call score of the fitted dose curve at least 0.9, where 1 is the maximum; inactive = score below 0.9.
# Read-out: Transforming Growth Factor (TGFA), TGFA (gene 7039)
# Assay: LTEA_HepaRG_TGFA: Life Technologies and Expression Analysis (LTEA) Assay for Transforming Growth Factor (TGFA) using HepaRG (AID 2283532)
# Conditions: mRNA level, 48 h; actives raise or lower the signal
# Method: LTEA_HepaRG is a cell based, multiplexed-readout assay that uses HepaRG, a human liver cell line, with measurements taken at 48 hours after chemical dosing on a 96-well plate.LTEA_HepaRG_TGFA is one of 102 assay component(s) measured in the LTEA HepaRG cell culture assay. It is a marker of Cell proliferation, survival, death.Data from the assay component LTEA_HepaRG_TGFA was analyzed into 1 endpoint. This assay endpoint, LTEA_HepaRG_TGFA, was analyzed with bidirectional fitting relative to DMSO as the negative control and baseline of activity. Using a type of inducible reporter, measures of mRNA induction for gain or loss-of-signal activity can be used to understand regulation of transcription factor activity. To generalize the intended target to other relatable targets, this assay endpoint is annotated to the growth factor intended target family, where the subfamily is EGF-like domain.
# A total of 1060 chemcials from the ToxCast library were tested in eight-point concentration-response experiments. Cell culture and cytotoxicity assays were conducted at Thermo Fisher Scientific's Custom Services facility (Madison, WI). A single lot of human HepaRG cells (Thermo Fisher Scientific, Frederick, MD) was used for the cell culture experiments. 96-well format collagen type I coated plates of human HepaRG cells were prepared using established methods. Briefly, cryopreserved HepaRG cells were thawed, plated at a density of approximately 100,000 cells/well in HepaRG Thaw, Plate, and General Purpose media (HPRG770, Thermo Fisher Scientific), and incubated for 48 hours. 0.5% DMSO was selected as vehicle control to balance the requisite need of DMSO in HepaRG cultures to maintain differentiation (for example, baseline metabolism, proportions of hepatocytes vs. cholangiocytes), while enabling further hepatic receptor pathway activation (for example, PXR and CAR) in response to chemical exposure. 48 hours after plating, the culture medium was replaced with HepaRG Serum-Free Incudtion Media. Cells were exposed to each test chemical in duplicate and maintained in CO2 incubators for another 48 hours. Chemical plates were thawed to room temperature and 200x concentrations of treatment groups were prepared. 8-point conentration-reponse curves were made with the highest exposure at 100 uM, followed by half-log dilutions, all in 0.5% DMSO. Each test plate contained variouse controls, induction positive controls (1mM phenobarbital), cytotoxicity positive controls ([…] aflatoxin B1), vehicle controls (0.5% DMSO), and total lysis controls (0.5% DMSO). Cell morphology images were taken using an Essen IncuCyte FLR automated microscope, with six 96-well plates imaged in about 24 minutes. Images were captured and exported and JPEG files. Spent culture media was transfered to black-well plates for the LDH assay, and remaining media was sorted at -80 C for later use. Cells were treated with RLT buffer and frozen until shipped for gene expression analysis. Total RNA was isolated from the cell suspension in 75 uL of Buffer RLT (Qiagen, Germantown, MD 20874) by Quintiles/Expression Analysis (Durham, NC) using a custom isolation procedure. Total RNA from each plate well was transferred to a preamplification plate. Fluidigm's 96.96 Dynamic ArrayTM (Fluidigm, Amsterdam, the Netherlands) technology was used for gene expression analyses by quantitative reverse transcription polymerase chain reaction (qRT-PCR, performed by Quintiles/Expression Analysis, Durham, NC)89. Standard TaqManTM Assays (Applied Biosystems/ThermoFisher Scientific, Foster City, CA) were used to assess the expression of 93 genes selected based on their selectivity and sensitivity to important hepatic receptors known to be modulated by environmental chemicals; importance in human hepatocyte functionality; and hepatotoxicity. […]
SMILES,outcome,AC50
Clc1cccc(Cl)c1Cl,inactive,
CC(C)(C)c1ccccc1O,inactive,
OCCN(CCO)CCO,inactive,
Oc1cc(Cl)c(Cl)cc1Cl,inactive,
N#Cc1cccnc1,inactive,
O=C(O)C1(c2ccc3c(c2)OC[C@H](Cc2ccc(-c4ccccc4)cc2)[C@H]3O)CCCC1,inactive,
CN(C)C(=S)S,inactive,
CCCCCCCCCCCCc1cccc(S(=O)(=O)O)c1,,45 µM (active)
Cc1cc(C)cc(C)c1,inactive,
Oc1c(Cl)cc(Cl)cc1Cl,inactive,
O=C(N[C@H]1CN2CCC1CC2)c1ccc2c(c1)OCCO2,inactive,
COc1ccccc1N,inactive,
Clc1cccc(Cl)c1,inactive,
CC(C)O.CC(C)O.OCCN(CCO)CCO.OCCN(CCO)CCO.[Ti],inactive,
